Data: PubChem BioAssay AID1159580 (chemical genetic matrix, 2015)
About 2,000 (36%) of roughly 5,500 compounds were called active. About 18% were inconclusive and are not listed. Some of the results follow. A number with no mark means an inactive call. Cut-off read from the data, not from the text of the source: active = normalized growth mostly below about 0.91 (no sharp cut-off); inconclusive = no clear call, values can overlap the other calls; inactive = mostly above about 0.92.

Assay: chemical genetic growth profiling, strain panel (AID 1159580);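 note: tested at 20 µM; growth read once vehicle control cultures reached saturation at 30 °C; 1 = growth at the plate median or of vehicle wells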
Conditions: S. cerevisiae deletion strains, growth OD
[1] = locus YAL040C, strain CLN3, stronger effect = lower value
[2] = locus YCL061C, strain MRC1 (second series), stronger effect = lower value
[3] = locus YDR363W, strain ESC2, stronger effect = lower value
[4] = locus YER002W, strain NOP16, stronger effect = lower value
[5] = locus YJR075W, strain HOC1, stronger effect = lower value
[6] = locus YMR263W, strain SAP30, stronger effect = lower value
[7] = locus YNL153C, strain GIM3, stronger effect = lower value
[8] = locus YNL175C, strain NOP13, stronger effect = lower value
[9] = locus YNL197C, strain WHI3, stronger effect = lower value
[10] = locus YNL224C, strain SQS1, stronger effect = lower value
[11] = locus YOR083W, strain WHI5 (second series), stronger effect = lower value

Structure (SMILES): CC[N+](CC)(CC)CC
- normalized growth [1]: 1.02
- normalized growth [2]: 1
- normalized growth [3]: 0.99
- normalized growth [4]: 0.989
- normalized growth (locus YGR078C, strain PAC10, stronger effect = lower value): 1
- normalized growth (locus YGR229C, strain SMI1, stronger effect = lower value): 1.02
- normalized growth [5]: 1.02
- normalized growth [6]: 0.994
- normalized growth (locus YMR307W, strain GAS1, stronger effect = lower value): 0.991
- normalized growth [7]: 0.986
- normalized growth [8]: 0.981
- normalized growth [9]: 1.01
- normalized growth [10]: 0.997
- normalized growth [11]: 0.999

Structure (SMILES): CC#C[C@]1(O)CC[C@H]2[C@@H]3CCC4=CC(=O)CCC4=C3[C@@H](c3ccc(N(C)C)cc3)C[C@@]21C
- normalized growth [1]: 0.978
- normalized growth [2]: 0.98
- normalized growth (locus YDR150W, strain NUM1, stronger effect = lower value): 0.981
- normalized growth [3]: 1.01
- normalized growth [4]: 1
- normalized growth [5]: 0.965
- normalized growth [6]: 0.984
- normalized growth (locus YNL128W, strain TEP1, stronger effect = lower value): 1.04
- normalized growth [7]: 0.951
- normalized growth [8]: 0.983
- normalized growth [9]: 0.998
- normalized growth [10]: 0.979
- normalized growth (locus YNL322C, strain KRE1, stronger effect = lower value): 0.965
- normalized growth [11]: 0.991
- normalized growth (locus YPL055C, strain LGE1, stronger effect = lower value): 0.99

Structure (SMILES): C=CC[C@]1(O)CCC2C3CCC4=CC(=O)CCC4=C3C=C[C@@]21C (some centres undefined)
- normalized growth (locus YAL021C, strain ccr4, stronger effect = lower value): 0.989
- normalized growth (locus YAL026C, strain drs2, stronger effect = lower value): 0.975
- normalized growth (locus YAL030W, strain snc1, stronger effect = lower value): 0.994
- normalized growth (locus YBL061C, strain skt5, stronger effect = lower value): 0.989
- normalized growth (locus YBR009C, strain hhf1, stronger effect = lower value): 0.988
- normalized growth (locus YBR023C, strain chs3, stronger effect = lower value): 0.986
- normalized growth (locus YBR171W, strain sec66, stronger effect = lower value): 0.975
- normalized growth (locus YBR231C, strain swc5, stronger effect = lower value): 0.988
- normalized growth (locus YBR279W, strain paf1, stronger effect = lower value): 0.996
- normalized growth (locus YCL011C, strain gbp2, stronger effect = lower value): 1.01
- normalized growth (locus YCL016C, strain dcc1, stronger effect = lower value): 0.998
- normalized growth (locus YCL061C, strain MRC1, stronger effect = lower value): 0.998
- normalized growth (locus YCL069W, strain vba3, stronger effect = lower value): 0.999
- normalized growth (locus YCR088W, strain abp1, stronger effect = lower value): 0.987
- normalized growth (locus YDL005C, strain med2, stronger effect = lower value): 0.996
- normalized growth (locus YDL040C, strain nat1, stronger effect = lower value): 0.991
- normalized growth (locus YDR001C, strain nth1, stronger effect = lower value): 0.995
- normalized growth (locus YDR069C, strain doa4, stronger effect = lower value): 0.996
- normalized growth (locus YDR137W, strain rgp1, stronger effect = lower value): 0.806 (active)
- normalized growth (locus YDR159W, strain sac3, stronger effect = lower value): 0.997
- normalized growth (locus YDR195W, strain ref2): 1.05
- normalized growth (locus YDR297W, strain sur2, stronger effect = lower value): 0.985
- normalized growth (locus YDR334W, strain swr1, stronger effect = lower value): 0.997
- normalized growth (locus YDR335W, strain msn5, stronger effect = lower value): 1.01
- normalized growth (locus YDR392W, strain spt3, stronger effect = lower value): 0.551 (active)
- normalized growth (locus YEL003W, strain gim4, stronger effect = lower value): 0.992
- normalized growth (locus YEL037C, strain rad23, stronger effect = lower value): 0.995
- normalized growth (locus YEL061C, strain CIN8 (second series), stronger effect = lower value): 0.993
- normalized growth (locus YER015W, strain faa2, stronger effect = lower value): 0.997
- normalized growth (locus YER016W, strain bim1, stronger effect = lower value): 0.996
- normalized growth (locus YER111C, strain swi4, stronger effect = lower value): 0.998
- normalized growth (locus YER155C, strain BEM2 (second series), stronger effect = lower value): 0.815 (active)
- normalized growth (locus YFR010W, strain ubp6, stronger effect = lower value): 1.01
- normalized growth (locus YGL167C, strain pmr1, stronger effect = lower value): 0.992
- normalized growth (locus YGL173C, strain kem1, stronger effect = lower value): 0.99
- normalized growth (locus YGL227W, strain vid30, stronger effect = lower value): 0.995
- normalized growth (locus YGL240W, strain doc1, stronger effect = lower value): 0.989
- normalized growth (locus YGL253W, strain hxk2, stronger effect = lower value): 0.985
- normalized growth (locus YHR013C, strain ard1, stronger effect = lower value): 0.935
- normalized growth (locus YHR027C, strain rpn1, stronger effect = lower value): 0.996
- normalized growth (locus YHR030C, strain SLT2, stronger effect = lower value): 0.992
- normalized growth (locus YHR079C, strain IRE1, stronger effect = lower value): 1
- normalized growth (locus YHR142W, strain chs7, stronger effect = lower value): 0.944
- normalized growth (locus YJL092W, strain hpr5, stronger effect = lower value): 0.984
- normalized growth (locus YJL095W, strain BCK1 (second series), stronger effect = lower value): 1
- normalized growth (locus YJL095W, strain BCK1, stronger effect = lower value): 0.909
- normalized growth (locus YJL115W, strain asf1, stronger effect = lower value): 0.991
- normalized growth (locus YJL129C, strain trk1, stronger effect = lower value): 0.91
- normalized growth (locus YJL154C, strain vps35, stronger effect = lower value): 0.995
- normalized growth (locus YJL164C, strain tpk1, stronger effect = lower value): 1
- normalized growth (locus YJL166W, strain qcr8, stronger effect = lower value): 0.982
- normalized growth (locus YJL187C, strain SWE1, stronger effect = lower value): 0.993
- normalized growth (locus YJR066W, strain TOR1, stronger effect = lower value): 0.946
- normalized growth (locus YKL160W, strain elf1, stronger effect = lower value): 0.984
- normalized growth (locus YKR026C, strain gcn3, stronger effect = lower value): 0.977
- normalized growth (locus YKR091W, strain srl3, stronger effect = lower value): 0.996
- normalized growth (locus YLL001W, strain dnm1, stronger effect = lower value): 1
- normalized growth (locus YLL026W, stronger effect = lower value): 0.995
- normalized growth (locus YLL041C, strain sdh2, stronger effect = lower value): 0.991
- normalized growth (locus YLR027C, strain aat2, stronger effect = lower value): 1
- normalized growth (locus YLR113W, strain HOG1, stronger effect = lower value): 0.884
- normalized growth (locus YLR221C, strain rsa3, stronger effect = lower value): 0.986
- normalized growth (locus YLR258W, strain gsy2, stronger effect = lower value): 0.991
- normalized growth (locus YLR262C, strain YPT6 (second series), stronger effect = lower value): 0.804 (active)
- normalized growth (locus YLR320W, strain mms22, stronger effect = lower value): 0.838 (active)
- normalized growth (locus YLR342W, strain FKS1, stronger effect = lower value): 0.969
- normalized growth (locus YLR357W, strain rsc2, stronger effect = lower value): 0.999
- normalized growth (locus YLR370C, strain arc18, stronger effect = lower value): 0.982
- normalized growth (locus YLR384C, strain iki3, stronger effect = lower value): 1
- normalized growth (locus YML120C, strain ndi1, stronger effect = lower value): 0.98
- normalized growth (locus YMR058W, strain fet3, stronger effect = lower value): 0.993
- normalized growth (locus YMR125W, strain sto1, stronger effect = lower value): 1
- normalized growth (locus YMR129W, stronger effect = lower value): 0.993
- normalized growth (locus YMR205C, strain PFK2, stronger effect = lower value): 0.895
- normalized growth (locus YMR231W, strain pep5, stronger effect = lower value): 0.995
- normalized growth (locus YNL071W, strain lat1, stronger effect = lower value): 0.817 (active)
- normalized growth (locus YNL183C, strain NPR1, stronger effect = lower value): 0.93
- normalized growth (locus YNL209W, strain ssb2, stronger effect = lower value): 1
- normalized growth (locus YNL248C, strain rpa49, stronger effect = lower value): 1.01
- normalized growth (locus YNL322C, strain KRE1 (second series), stronger effect = lower value): 0.999
- normalized growth (locus YNR049C, strain mso1, stronger effect = lower value): 0.997
- normalized growth (locus YOR001W, strain rrp6, stronger effect = lower value): 0.99
- normalized growth (locus YOR070C, strain gyp1, stronger effect = lower value): 0.982
- normalized growth (locus YOR080W, strain dia2, stronger effect = lower value): 0.998
- normalized growth (locus YOR083W, strain WHI5, stronger effect = lower value): 0.994
- normalized growth (locus YOR106W, strain vam3, stronger effect = lower value): 1.01
- normalized growth (locus YOR231W, strain MKK1, stronger effect = lower value): 0.985
- normalized growth (locus YOR265W, strain rbl2, stronger effect = lower value): 0.998
- normalized growth (locus YOR270C, strain vph1, stronger effect = lower value): 0.872
- normalized growth (locus YOR290C, strain snf2, stronger effect = lower value): 0.953
- normalized growth (locus YPL051W, strain arl3, stronger effect = lower value): 0.988
- normalized growth (locus YPL078C, strain atp4, stronger effect = lower value): 1.02
- normalized growth (locus YPL106C, strain sse1, stronger effect = lower value): 1.04
- normalized growth (locus YPL240C, strain hsp82, stronger effect = lower value): 0.991
- normalized growth (locus YPL256C, strain CLN2, stronger effect = lower value): 0.993
